Measurements from PubChem BioAssay AID686979 (National Center for Advancing Translational Sciences (NCATS), 2013).
“And” between values parts separate entries of the source, which are not always exact repeats. Equal values may be shown once. Screen size: about 420,000 compounds; about 50,000 (12%) were called active. Roughly 26% stayed inconclusive and do not appear here. This excerpt belongs to a sample that is enriched for actives. Unmarked numbers belong to inactive results. Calls come from the whole dose curve; as a rule, active = well fitted inhibition curve with a large enough effect; inconclusive = small, poorly fitted or top-dose-only effect; inactive = flat fitted curve, though single readings scatter.

Test: qHTS for Inhibitors of human tyrosyl-DNA phosphodiesterase 1 (TDP1): qHTS in cells in presence of CPT; note: nearly all actives have a fitted effect of over 55% in size
Settings: chicken DT40 Tdp1-/-;hTDP1 cells + 20 nM CPT, ATP luminescence, 48 h; series mostly up to 46.2 µM; activity change, negative = growth inhibition: at the top concentration
How it was run: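 Chicken DT40 Tdp1-/- cells complemented with human TDP1, 400 cells/well, exposed to compounds plus 20 nM camptothecin for at least 48 h at 37 C; viability read as ATP content by CellTiter-Glo luminescence.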
% is set by controls: 0 for no effect and ±100 for the full control effect; potency is the fitted concentration of half-maximal effect.

| Structure (SMILES) | activity change, negative = growth inhibition [%] | Potency |
| --- | --- | --- |
| CSc1nnc(-c2ccc(C(F)(F)F)cn2)o1 | 20.6 |  |
| CCn1c2ccccc2c2cc(NC(=O)COC(=O)c3cc(S(=O)(=O)N4CCCCC4)ccc3Cl)ccc21 | -5.5 |  |
| COc1ccc(C(CNC(=O)c2ccc(OCc3cscn3)cc2)N2CCCC2)cc1 (stereo not drawn) | -10.8 |  |
| CCn1nnnc1SCC(=O)Nc1ccc(N(C)C)cc1 | -12.1 |  |
| CSc1ncccc1C(=O)OCc1ccc(Br)cc1 | 5.07 |  |
| CCCCNC(=O)CSc1nc2n[nH]c(C)c2c(=N)n1-c1cccc(Cl)c1C |  | 16.4 µM (active) and 11.6 µM (active) |
| CCN(CC)CCN(C)C(c1ccnc2ccccc12)c1nnnn1-c1ccc2c(c1)OCCO2 (stereo not drawn) | -31.6 |  |
| Cc1cc(C)nc(N/N=C/c2ccc([N+](=O)[O-])o2)n1 |  | 23.1 µM (active) |
| Cc1ccc(OCc2cc(C(=O)N(C)CCc3ccccc3)no2)cc1C | -13.4 |  |
| Cc1ccc(C(=O)N2CCCC(c3ccccc3)=N2)cc1 | 1.43 |  |
| CCn1c(SCC(=O)NC2CC2)nnc1-c1ccccc1OC | 6.21 |  |
| COc1ccc(/C=C(\C#N)c2c[nH]c3ccccc23)cc1 |  | 1.16 µM (active) |
| CC1CCCCN1C(=O)CCS(=O)(=O)Cc1ccccc1 (stereo not drawn) | -3.67 |  |
| O=C(O)c1[nH]c2ccccc2c1C(c1cccc(O)c1)c1c(C(=O)O)[nH]c2ccccc12 | -4.46 |  |
| C[C@@H]1CN([C@H](C)CO)C(=O)c2cc(Br)cnc2O[C@@H]1CN(C)Cc1cncnc1 | -9.96 |  |
| Cc1ccc(NC(=O)c2nc(S(=O)(=O)Cc3cccc(C)c3)ncc2Cl)cc1 |  | 0.651 µM (active) |
| Cn1c(=O)oc2cc(S(=O)(=O)CCC(=O)NCCc3ccc(Cl)cc3)ccc21 | -4.8 |  |
| CCC(c1nc2ccccc2[nH]1)n1c(=O)c(-c2cccs2)nc2ccccc21 (stereo not drawn) |  | 18.4 µM (active) |
| O=C(COc1ccccc1[N+](=O)[O-])N/N=C/c1ccc[nH]1 | 0.416 |  |
| OC(c1nc2ccc(F)cc2[nH]1)C(O)c1nc2ccc(F)cc2[nH]1 (stereo not drawn) | 1.53 |  |
| C[C@H](CO)N1C[C@H](C)[C@@H](CN(C)C(=O)C2CCCCC2)OCc2cnnn2CCCC1=O | -22.6 |  |
| Oc1ccc(-c2[nH]ncc2-c2nc3ccccc3s2)c(O)c1 | -5.33 |  |
| Cc1nn(C)c(C)c1S(=O)(=O)N1CCc2ccccc21 | -8.41 |  |
| CCc1nn(CCCC(=O)Nc2ccc(C)cc2C)c(=O)c2cc3occc3n12 | -16.1 |  |
| O=C(Nc1nnc([C@H]2C[C@H](O)[C@@H](CO)O2)s1)c1cccc(Cl)c1 | -16.4 |  |
| CCOC(=O)c1cccc(NC(=O)CN2C(=O)C3CC=CCC3C2=O)c1 (stereo not drawn) | -1.71 |  |

| Structure (SMILES) | activity change, negative = growth inhibition [%] | Potency |
| --- | --- | --- |
| O=C(c1ccccc1F)N(Cc1ccccc1)Cc1ccccc1 |  | 8.2 µM (active) |
| FC(F)(F)c1cc(-c2ccco2)nc(N2CCOCC2)n1 | -9.95 |  |
| CCNC(=S)N1CCN(CCN=CC2=C(O)CC(C)(C)CC2=O)CC1 | 3.82 |  |
| COc1ccc2c(c1)CCCO[C@]21O[C@H](CCO)C[C@H](O)[C@H]1O | -1.84 |  |
| C/C(=N\NC(=O)c1nc(C)cc(C)n1)c1ccccc1 | 10.9 |  |
| COCCOC(=O)C1=C(C)NC(=O)NC1c1cc2c(cc1Br)OCO2 (stereo not drawn) | 17.9 |  |
| CC(C)OC(=O)C(C#N)c1nc2ccccc2nc1N1CCN(Cc2ccccc2)CC1 (stereo not drawn) |  | 23.1 µM (active) |
| Cn1ccnc1SCC(=O)Nc1ccc2c(c1)OCCO2 | 15 |  |
| Cc1nnsc1C(=O)Nc1cccc(Cl)c1C | 10.8 |  |
| COc1cc(NC(=S)N2CCCC(C)C2)c(OC)cc1Cl (stereo not drawn) | 0.248 |  |
| CCC(=O)Nc1ccc(C(=O)NNC(=O)c2ccc(Cl)cc2)cc1 | -2.54 |  |
| Cc1onc(-c2ccccc2)c1-c1nnc(COC(=O)c2ccc(N(C)C)cc2)o1 |  | 20.6 µM (active) |
| CCCCNC(=O)N(O)C1N(/N=C/c2ccc(N(C)C)cc2)C(=S)SC1(C)C (stereo not drawn) | 9.36 |  |
| Cc1cccc(N2CCN(C(=O)c3ccc(Nc4nc5ccccc5n5nnnc45)cc3)CC2)c1C | 31.6 |  |
| O=C(C[C@H]1CC[C@@H](NC(=O)c2ccncc2)[C@@H](CO)O1)NCC1CC1 | 17.7 |  |
| c1ccc2cc(C3=NCCN3)ccc2c1 | 4.03 |  |
| CCOc1ccc(-c2nnn(CC(=O)N3CCN(c4ccc(OC)cc4)CC3)n2)cc1OCC | -12.9 |  |
| CCCCN1C(=O)C(CC(=O)NC(c2ccccc2)c2ccccc2)CC(C(=O)N2CCOCC2)=C1C (stereo not drawn) | -7.93 |  |
| O=C1[C@@H](c2ccccc2)[C@@H](c2ccccc2)N1c1cccnc1 |  | 16.4 µM (active) |
| C=CCNC(=O)c1ccccc1SCc1c(C)noc1C | 1.92 |  |
| CCOC(=O)c1c(NC(=O)C2(C)Cc3ccccc3C(=O)O2)sc2c1CCCC2 (stereo not drawn) |  | 18.4 µM (active) |
| CCOC(=O)N1CCN(S(=O)(=O)N2CCCC(C(=O)NCCCN3CCC(C)CC3)C2)CC1 (stereo not drawn) | 2.67 |  |
| COc1cc(/C=N\NC(=O)CNC(=O)c2cccc([N+](=O)[O-])c2)ccc1O | -1.83 |  |
| CCN(CC)S(=O)(=O)c1ccc(N2CC(C(=O)NCc3cccnc3)CC2=O)cc1 (stereo not drawn) | -1.05 |  |
| CC1CCCC(NC(=O)COC(=O)[C@@H]2CC(O)CN2S(=O)(=O)c2ccc3c(c2)OCCO3)C1C (stereo partly drawn) | -19.9 |  |
| Cc1ccc(N(C(=O)Cc2cccs2)C(C(=O)NCC2CCCO2)c2ccncc2)cc1 (stereo not drawn) | 0.789 |  |

| Structure (SMILES) | activity change, negative = growth inhibition [%] | Potency |
| --- | --- | --- |
| N#Cc1ccc(Oc2ccc(C(F)(F)F)cc2NC(=O)c2ccc(F)cc2)cc1 | -18.8 |  |
| Nc1nnc(SCC(=O)Nc2ccc3nc(SCC(=O)Nc4ccccc4)sc3c2)s1 |  | 13 µM (active) |
| CC(C)(C)NC(=O)NC(=O)COC(=O)C1(C)CC1(Cl)Cl (stereo not drawn) | -3.94 |  |
| CSc1nc(N(C)NC(=O)c2cccc(C)c2)c2ccccc2n1 |  | 0.0517 µM (active) |
| N#Cc1c(NCCO)ccc([N+](=O)[O-])c1NCCO | 7.25 |  |
| CC(C)(C)N(CC#CCC(O)(c1ccccc1)C1CCCC1)CCO (stereo not drawn) | -0.352 |  |
| O=C(O)c1ccccc1-c1cccc2nncn12 | -17.6 |  |
| COc1ccc(C(=O)O/N=C(\N)c2ccccn2)cc1[N+](=O)[O-] | -27.8 |  |
| CCOc1[nH]n(-c2ccc(Cl)cc2)c(=O)c1C=Nc1ccc(O)cc1 |  | 5.8 µM (active) |
| COc1ccccc1C1/C(=C(/O)c2ccc(C)cc2)C(=O)C(=O)N1Cc1ccco1 (stereo not drawn) | 11.9 |  |
| C#CCNc1ccc(C(=O)OCC)cc1 | 1.67 |  |
| Cc1ccc(C(=O)N(CC(=O)NC2CCCC2)c2ccc(F)cc2)s1 | -1.84 |  |
| CCCNC(=O)C1CC(=O)N(c2ccc(OCc3ccccc3)cc2)C1 (stereo not drawn) | -20.5 |  |
| CC(=O)CC(CC(=O)NC1CCCCC1)c1ccccc1 (stereo not drawn) | -7.82 |  |
| O=C(Nc1cccc(Cl)c1)c1cc(S(=O)(=O)N2CCCCC2)c[nH]1 | 11.7 |  |
| COc1ccc(-c2cc(C(F)(F)F)nc(S(C)(=O)=O)n2)cc1OC |  | 2.06 µM (active) |
| CCC1C(=O)c2ccccc2N(C)C1=O (stereo not drawn) | 15.8 |  |
| CN1CCN(CC(=O)Nc2cccc([N+](=O)[O-])c2)CC1 | 7.3 |  |
| CC1CCCCC1NC(=O)COc1ccc(C#N)cc1 (stereo not drawn) | -13.3 |  |
| CCOC(=O)c1sc(NC(=O)c2sc(C)nc2C)nc1C | -2.43 |  |
| Cc1ccc(-n2c(C)cc(C(=O)CSc3nnc4ccccn34)c2C)cc1 |  | 23.1 µM (active) |
| CCCn1c(C)cc(/C=C(\C#N)C(=O)OCC(=O)N(C)c2c(N)n(Cc3ccccc3)c(=O)[nH]c2=O)c1C | -14 |  |
| CCCCC(=O)NC(c1ccc(OC)c(OC)c1)c1ccc2cccnc2c1O (stereo not drawn) |  | 1.3 µM (active) |
| COc1ccc(S(=O)(=O)N2CCN(c3ncnc4c(-c5ccccc5)nsc34)CC2)cc1 |  | 16.4 µM (active) |
| COCCNc1ncnc2c1ncn2[C@H]1CN(Cc2ccc(OC)cc2)C[C@@H](CO)O1 | 0.682 |  |
| Cc1c(NC(=O)COC(=O)/C=C/c2cccc(F)c2)c(=O)n(-c2ccccc2)n1C | -21.7 |  |

| Structure (SMILES) | activity change, negative = growth inhibition [%] | Potency |
| --- | --- | --- |
| O=C1OC(c2ccc(Cl)cc2)=N/C1=C\c1cccnc1 | -25.1 |  |
| O=C(CN1C(=O)c2ccccc2S1(=O)=O)NC1CCCCC1 | 1.06 |  |
| CCCCCN(C(=O)CCC(=O)OCC(=O)NC1CCC(C)CC1)c1c(N)n(CCCC)c(=O)[nH]c1=O (stereo not drawn) | -3.19 |  |
| CCOC(=O)c1[nH]c(C)c(CCC(=O)NCc2ccccc2C)c1C | -16.7 |  |
| COc1cc(/C=C/C(=O)OCC(=O)NC2CC2)cc(OC)c1OC | 4.67 |  |
| Cc1c(NC(=O)CSc2nnc(-c3cccnc3)n2N)c(=O)n(-c2ccccc2)n1C | 4.52 |  |
| Cc1nc2nc(SCC(=O)NCc3ccco3)nn2c(C)c1Cc1ccccc1 | -19.4 |  |
| COc1ccc(S(=O)(=O)N2CCN(c3ccc(F)cc3)CC2)cc1-c1noc(C)n1 | 7.73 |  |
| CC1(C)Cc2ccccc2-c2c[nH]c(=O)n21 | -4.36 |  |
| COc1cccc(CNC(=O)CCC(=O)N2CC3CCCN3c3ccccc32)c1 (stereo not drawn) |  | 14.6 µM (active) |
| COc1cc2c(cc1OC)CN(C(=O)c1ccc(S(=O)(=O)N3CCCCCC3)cc1)CC2 |  | 20.6 µM (active) |
| CC(=O)NC(c1ccccc1)c1nc(-c2ccccc2C)cs1 (stereo not drawn) | -7.32 |  |
| CC1=C(C(=O)OCc2ccc(C)cc2)C(c2ccccc2Cl)CC(=O)N1 (stereo not drawn) |  | 13 µM (active) |
| Nc1ccccc1SC(C[N+](=O)[O-])c1ccccc1 (stereo not drawn) |  | 4.11 µM (active) |
| COc1ccccc1CNC(=O)c1ccc(CS(=O)(=O)c2ccccc2)o1 | -0.755 |  |
| O=C(CN1CCOCC1)Nc1cccc([N+](=O)[O-])c1 | -7.67 |  |
| COc1ccc(N(CC(=O)N2CCOCC2)S(=O)(=O)c2ccccc2)cc1Cl | 1.17 |  |
| Cc1ccc(OCC(=O)NCCCNC(=O)c2cccnc2)cc1C | -10.9 |  |
| Cc1c(C)c2ccc(OCC(=O)N3CCC(C(=O)O)CC3)c(C)c2oc1=O | 17.1 |  |
| COc1cccc(CNc2nc(NCc3ccccc3OC)nc3ccsc23)c1 |  | 9.2 µM (active) |
| CC(=O)N1c2ccc(S(=O)(=O)N3CCC(C(=O)NCc4ccc(F)cc4)CC3)cc2CC1C (stereo not drawn) | -26.5 |  |
| COC(=O)c1ccc(C)c(NC(=O)Cn2c(C)csc2=O)c1 | -8.88 |  |
| CC(C)c1ccc(S(=O)(=O)N2CCN(C(=O)c3ccc(N4CCCC4)c([N+](=O)[O-])c3)CC2)cc1 |  | 16.4 µM (active) |
| Cc1cc(C)c(-c2c(O)c3ccccc3n(C)c2=O)c(C)c1 | -4.71 |  |
| CC(=O)N1CCC2(CC1)CCN(c1ccncc1)CC2 | -0.882 |  |
